# In PubChem BioAssay:
# Test system: not listed separately
# Experiment: probe aLefty2 binding to arrayed compounds – biochemical, biotinylated probe, 635/667 nm fluorescence, primary screen (AID 1094);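 further: score merges spot fluorescence near 667 nm with spot signal-to-noise ratio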
# Conditions: small-molecule microarray, higher = more signal
row,SMILES,composite z-score
1,C#CCN(Cc1ccccc1Br)[C@H](/C=C/c1ccccc1)[C@@H](O)Cc1ccccc1,0.195
2,O=C1N(CCS(=O)(=O)c2ccccc2)c2ccccc2[C@H]2OC(c3ccc(OCCCO)cc3)=N[C@@]12Cc1ccccc1,0.507
3,COCCOC(=O)N1C(=O)[C@@]2(c3cc(C#CC4(O)CCCCCC4)ccc31)[C@H](c1ccc(O)cc1)N1[C@H](c3ccccc3)[C@H](c3ccccc3)OC(=O)[C@H]1[C@@H]2C(=O)N1CCN(c2ncccn2)CC1,-0.0282
4,CO[C@H]1O[C@H](CO)[C@@H](OC(=O)Nc2ccccc2)[C@H](OC(=O)c2cc3ccccc3[nH]2)[C@H]1OC(=O)c1cc2ccccc2[nH]1,-0.0107
5,O=C1O[C@@H](c2ccccc2)[C@@H](c2ccccc2)N2[C@@H](c3ccc(OCCO)cc3)[C@]3(C(=O)Nc4ccc(C#CC5=CCCCC5)cc43)[C@@H](C(=O)NC[C@H](O)c3ccccc3)[C@H]12,-0.0696
6,CC1CC/C=C\[C@H]2OC34C=CCN(c5ccc6ccccc6c5)C(=O)[C@H]3N(CCCO)C(=O)[C@@H]4C2C(=O)O1 (stereo partly drawn),-0.136
7,CC(C)C(O)C1C=CC2C(=O)N(c3ccccc3)C(=O)C2N1Nc1ccccc1 (stereo not drawn),0.0436
8,CC(C)C(CO)N1C(=O)[C@@H]2[C@H]3C(=O)OCC=C[C@H]3OC23C=CCN(c2ccc(Cl)cc2)C(=O)[C@@H]13 (stereo partly drawn),-0.246
9,CCOC(=O)C[C@H]1[C@H](OC(=O)Cc2ccc3c(c2)OCO3)[C@@H](NC(=O)c2ccc3ccccc3n2)c2cc(OCCCO)ccc2N1C(=O)c1ccc2ccccc2n1,-0.0708
10,CCCC=C(CCC)[C@@H](NC(=O)C(C)(C)C)c1ccc(C(=O)OC)cc1,0.498
11,COC(=O)[C@@]1(Cc2ccccc2)[C@H]2c3cc(C(=O)N4CCCC4)n(CCc4ccccn4)c3C[C@H]2CN1C(=O)c1ccccc1,0.754
12,CC(C)c1ccc(NN2C(C(O)c3ccc(C#N)cc3)C=CC3C(=O)N(c4ccccc4)C(=O)C32)cc1 (stereo not drawn),0.286
13,COc1ccc([Si](C)(C)[C@H]2[C@H](CC(=O)N3Cc4ccccc4C[C@H]3CO)O[C@@]3(C(=O)N(Cc4ccc(N5CCOC5=O)cc4)c4ccccc43)[C@@H]2C)cc1,-0.123

# Test system: Noggin (protein binding on small-molecule microarray)
# Experiment: small molecules binding Noggin protein – biochemical, 635/667 nm fluorescence, primary screen (AID 1095);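 further: score merges 667 nm feature fluorescence with signal to noise over triplicate slides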
# Conditions: 635 nm fluorescence, higher = more signal
row,SMILES,composite z-score
1,COCC(=C=CC[C@H](O)c1ccc(OCCO)cc1)CCO,1.21
2,CCOC(=O)C[C@H]1[C@H](OC(=O)Cc2ccc3c(c2)OCO3)[C@@H](NC(=O)c2ccc3ccccc3n2)c2cc(OCCCO)ccc2N1C(=O)c1ccccc1,0.257
3,COc1ccc([Si](C)(C)[C@@H]2[C@@H](CC(=O)N3CCC[C@H]3CO)O[C@]3(C(=O)N(Cc4cccc(N5C(=O)COc6ccccc65)c4)c4ccccc43)[C@H]2C)cc1,0.942
4,COc1ccc(CCNC(=O)[C@@H]2c3ccccc3C(=O)N(C3CCCCC3)[C@H]2c2ccc(CO)cc2)cc1,-0.282
5,NCCCCCNC(=O)[C@@H]1C[C@@H]2C(=O)N[C@@H](CCCCN)C(=O)N2[C@@H]1c1ccc(O)cc1,1.67
6,NC(=O)[C@H]1[C@@H]2C(=O)O[C@@H](c3ccccc3)[C@@H](c3ccccc3)N2[C@@H](c2ccc(OCCO)cc2)[C@]12C(=O)Nc1ccc(C#CCCO)cc12,0.425
7,CCCCC(O)C1C=CC2C(=O)N(C)C(=O)C2N1N(c1ccccc1)c1ccccc1 (stereo not drawn),-0.0371
8,CCCC[C@@H](O)C1=C(COC)C[C@H]2C(=O)N(C)C(=O)[C@H]2[C@H]1CO,0.578
9,C=C(COC)/C(=C/C[C@H](OC(=O)c1ccncc1)c1ccccc1OCCO)c1cc(C(=O)OC)ccc1OC,1.23
10,COC(=O)C1(CC(C)C)C=C2C(=C(c3ccccc3)C(=O)C2C)CN1 (stereo not drawn),-1.13
11,CCOc1cc(C(O)C2C=CC3C(=O)NC(=O)C3N2Nc2ccc(Cl)cc2Cl)ccc1O (stereo not drawn),-0.26
12,Cc1ccc(S[C@]2(C(=O)NC(C)C)CC(=O)N(Cc3cc(C(F)(F)F)cc(C(F)(F)F)c3)[C@@H]2c2ccc(CO)cc2)cc1,-1.27
13,CCCCCCCCCC(O)C1C=CC2C(=O)N(c3ccccc3)C(=O)C2N1Nc1cc(OC)c(OC)c(OC)c1 (stereo not drawn),-0.344
14,COc1cc(C(O)C2C=CC3C(=O)N(C)C(=O)C3N2Nc2ccccc2)cc(OC)c1OC (stereo not drawn),-0.339
15,CCOC(=O)C1=C[C@@H](C(C)C)N(S(=O)(=O)c2ccc(C)cc2)[C@H]1c1ccc(C(F)(F)F)cc1,0.745
16,CC(C)C(CO)N1C(=O)[C@@H]2C3C(=O)OCCC/C=C\[C@H]3OC23C=CCN(c2ccc4ccccc4c2)C(=O)[C@@H]13 (stereo partly drawn),-0.469
17,CCCCN1CC=CC23O[C@@H]4/C=C\CCCOC(=O)C4[C@H]2C(=O)N(CCO)[C@@H]3C1=O (stereo partly drawn),-1.03
18,CC(C)C(CO)N1C(=O)[C@@H]2C3C(=O)OCCC/C=C\[C@H]3OC23C=CCN(Cn2nnc4ccccc42)C(=O)[C@@H]13 (stereo partly drawn),-0.421

row,SMILES,composite z-score
1,C=CC[C@@]1(C(=O)NCCCOC)N=C(c2ccc(OCCCO)cc2)O[C@@H]1c1ccccc1N=[N+]=[N-],0.794
2,C=CCNC(=O)[C@@H]1[C@H]2C(=O)O[C@H](c3ccccc3)[C@H](c3ccccc3)N2[C@H](c2ccccc2OCCO)[C@@]12C(=O)N(C(=O)OCCOC)c1ccc(C#CC3(O)CCCCCC3)cc12,1.02
3,COCCOC(=O)N1C(=O)[C@@]2(c3cc(C#CCC(C(=O)OC)C(=O)OC)ccc31)[C@H](c1ccc(OCCO)cc1)N1[C@H](c3ccccc3)[C@H](c3ccccc3)OC(=O)[C@H]1[C@@H]2C(=O)N1CCc2cc(OC)c(OC)cc2C1,1.72
4,C=CCN1C(=O)[C@]2(CCC(=O)OC(C)(C)C)N=C(c3ccc(OCCCO)cc3)O[C@@H]2c2ccccc21,0.501
5,C#CCN(Cc1ccccc1Br)[C@H](/C=C/c1ccccc1)[C@@H](O)Cc1ccccc1,-1.24
6,O=C1N(CCS(=O)(=O)c2ccccc2)c2ccccc2[C@H]2OC(c3ccc(OCCCO)cc3)=N[C@@]12Cc1ccccc1,1.56
7,COCCOC(=O)N1C(=O)[C@@]2(c3cc(C#CC4(O)CCCCCC4)ccc31)[C@H](c1ccc(O)cc1)N1[C@H](c3ccccc3)[C@H](c3ccccc3)OC(=O)[C@H]1[C@@H]2C(=O)N1CCN(c2ncccn2)CC1,0.0969
8,CO[C@H]1O[C@H](CO)[C@@H](OC(=O)Nc2ccccc2)[C@H](OC(=O)c2cc3ccccc3[nH]2)[C@H]1OC(=O)c1cc2ccccc2[nH]1,0.248
9,O=C1O[C@@H](c2ccccc2)[C@@H](c2ccccc2)N2[C@@H](c3ccc(OCCO)cc3)[C@]3(C(=O)Nc4ccc(C#CC5=CCCCC5)cc43)[C@@H](C(=O)NC[C@H](O)c3ccccc3)[C@H]12,1.51
10,CC1CC/C=C\[C@H]2OC34C=CCN(c5ccc6ccccc6c5)C(=O)[C@H]3N(CCCO)C(=O)[C@@H]4C2C(=O)O1 (stereo partly drawn),-1.32
11,CC(C)C(O)C1C=CC2C(=O)N(c3ccccc3)C(=O)C2N1Nc1ccccc1 (stereo not drawn),0.948
12,CC(C)C(CO)N1C(=O)[C@@H]2[C@H]3C(=O)OCC=C[C@H]3OC23C=CCN(c2ccc(Cl)cc2)C(=O)[C@@H]13 (stereo partly drawn),-1.16
13,CCOC(=O)C[C@H]1[C@H](OC(=O)Cc2ccc3c(c2)OCO3)[C@@H](NC(=O)c2ccc3ccccc3n2)c2cc(OCCCO)ccc2N1C(=O)c1ccc2ccccc2n1,0.719
14,CCCC=C(CCC)[C@@H](NC(=O)C(C)(C)C)c1ccc(C(=O)OC)cc1,-0.383
15,COC(=O)[C@@]1(Cc2ccccc2)[C@H]2c3cc(C(=O)N4CCCC4)n(CCc4ccccn4)c3C[C@H]2CN1C(=O)c1ccccc1,0.678
16,CC(C)c1ccc(NN2C(C(O)c3ccc(C#N)cc3)C=CC3C(=O)N(c4ccccc4)C(=O)C32)cc1 (stereo not drawn),-0.144
17,COc1ccc([Si](C)(C)[C@H]2[C@H](CC(=O)N3Cc4ccccc4C[C@H]3CO)O[C@@]3(C(=O)N(Cc4ccc(N5CCOC5=O)cc4)c4ccccc43)[C@@H]2C)cc1,1.46
